# In PubChem BioAssay (NCI):
# This is part of a sample that, as a whole, favours compounds with a hit. Of some 83,000 tested, about 20% had one in any assay.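 Single-dose data. Exposure time 48 hours. Values below 10 considered active.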 Unmarked numbers belong to inactive results. The source made the active and inactive calls.
# Columns and labels:
# Test in all cases: NCI-60 one-dose screen, 48 h (100 = growth as untreated, 0 = no growth, -100 = all killed)
# Conditions in all cases: 10 µM
# SR leukemia = test system: SR leukemia
# OVCAR-5 ovarian = test system: OVCAR-5 ovarian
# OVCAR-4 ovarian = test system: OVCAR-4 ovarian
# SK-OV-3 ovarian = test system: SK-OV-3 ovarian
# IGROV1 ovarian = test system: IGROV1 ovarian
# OVCAR-3 ovarian = test system: OVCAR-3 ovarian
# HS 578T breast = test system: HS 578T breast
# NCI/ADR-RES ovarian = test system: NCI/ADR-RES ovarian
# OVCAR-8 ovarian = test system: OVCAR-8 ovarian
SMILES,growth (SR leukemia),growth (OVCAR-5 ovarian),growth (OVCAR-4 ovarian),growth (SK-OV-3 ovarian),growth (IGROV1 ovarian),growth (OVCAR-3 ovarian),growth (HS 578T breast),growth (NCI/ADR-RES ovarian),growth (OVCAR-8 ovarian)
Cc1cc(O)ccc1C1=NN(c2ccc(S(C)(=O)=O)cc2)C(=O)CC1,12.3%,98.1%,98%,85%,43.5%,65.1%,86.9%,40.6%,–
COc1ccccc1-n1c(-c2csc(NC(C)=O)n2)n[nH]c1=S,82.8%,–,103%,103%,97.8%,117%,105%,96.2%,104%
IC(I)I,122%,–,–,–,103%,106%,-4.06% (active),105%,107%
CC(C)(C)OC(=O)N1CCc2c(sc3ncnc(N/N=C/c4cccc(Br)c4)c23)C1,29.4%,70.5%,54.9%,62.2%,43.9%,61.5%,71.2%,42.1%,46.6%
N#Cc1c(-c2ccc(Cl)cc2)cc(-c2cc(O)ccc2O)nc1N,21.7%,86.6%,22.9%,45.2%,7.29% (active),–,27.6%,65.3%,1.52% (active)
Cc1c2cnccc2c(C)c2c1c1cc(O)ccc1n2C(C)C,-17.1% (active),69.2%,25%,-15.7% (active),7.7% (active),21.5%,3.64% (active),1.26% (active),7.98% (active)
Cn1c2ccccc2c2c3[nH][nH]c(=O)c3c3c4ccccc4[nH]c3c21,-12.1% (active),62.6%,51.3%,13.2%,11%,–,41%,68.5%,33.1%
CCOC(=O)c1sc2ncnc(Nc3ccc4c(cnn4C(=O)Nc4ccc(C)c(Cl)c4)c3)c2c1C,79.2%,–,115%,97.3%,97.9%,117%,112%,105%,102%
O=C1NC(=O)c2c(CCCSc3nc4ccccc4c(=O)n3CCc3ccccc3)cccc21,66.6%,102%,60.7%,86.2%,97.4%,–,74.1%,79.8%,83.7%
COc1ccc(-c2cc(-c3cc(OC)ccc3OC)nc(N)c2C#N)cc1,43.9%,–,48.4%,62.9%,58.7%,53.7%,53.7%,52.4%,39.5%
COc1ccc(-c2nn(-c3cccc(Cl)c3)cc2-c2cc(-c3ccccc3)[nH]c(=O)c2C#N)cc1,64.8%,94.1%,31%,-47.3% (active),49.4%,25.8%,23.5%,37.8%,26.3%
C=C/C(C)=C/C[C@]1(C)[C@H](C)[C@@H](OC(=O)CCC)[C@H](O)[C@@]23C(=C[C@H](OC)C[C@@H]12)[C@@H](OC(=O)CCC)O[C@H]3OC(C)=O,-20.2% (active),-41.3% (active),-2.11% (active),-89.7% (active),-9.72% (active),-86.5% (active),-31.5% (active),-20.4% (active),-60.4% (active)
CC(C)(C)OC(=O)CN1CCc2c(sc3ncnc(N/N=C/c4ccccc4Br)c23)C1,37.6%,92.3%,74.7%,109%,50.6%,69%,77%,71.7%,61.5%
O=C(CCCCNC(=O)c1nc(-c2ccccc2)n(-c2ccccc2)n1)NO,76%,–,–,13.2%,89.2%,70.1%,60.8%,87.6%,51%
COc1cc2c3c(n([C@H]4CCOC4)c(=O)c2cc1OC)-c1cc2c(cc1C3=O)OCO2,13.6%,71.6%,70.9%,24.6%,62%,–,107%,27.5%,35.2%
